The campaign covered roughly 5,500 compounds. About 2,000 (36%) were called active. Inconclusive results (about 18%) are left out. No stated cut-off is given here; in the data, active means normalized growth mostly below about 0.91 (no sharp cut-off); inconclusive means no clear call, values can overlap the other calls; inactive means mostly above about 0.92. Some of the results follow.
Assay: chemical genetic growth profiling, strain panel (AID 1159580);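 further: tested at 20 µM; growth read once vehicle control cultures reached saturation at 30 °C; 1 = growth at the plate median or of vehicle wells; lower values mean less growth of the strain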
Details: S. cerevisiae deletion strains, growth OD

Measured: normalized growth

CCc1c(C(=O)OC)ncc2[nH]c3cc(OC)c(OC)cc3c12
inactive: locus YAL040C, strain CLN3, active compounds read low 0.994 | locus YCL061C, strain MRC1 (second series), active compounds read low 0.994 | locus YDR150W, strain NUM1, active compounds read low 0.995 | locus YDR363W, strain ESC2, active compounds read low 1 | locus YER002W, strain NOP16, active compounds read low 0.99 | locus YGR229C, strain SMI1, active compounds read low 1.05 | locus YJR075W, strain HOC1, active compounds read low 0.99 | locus YMR307W, strain GAS1, active compounds read low 1.01 | locus YNL153C, strain GIM3, active compounds read low 0.984 | locus YNL175C, strain NOP13, active compounds read low 0.998 | locus YNL197C, strain WHI3, active compounds read low 0.992 | locus YNL224C, strain SQS1, active compounds read low 1.02 | locus YOR083W, strain WHI5 (second series), active compounds read low 1 | locus YPL241C, strain CIN2, active compounds read low 0.999

CNCC[C@@H](Oc1ccccc1)c1ccccc1
inactive: locus YAL021C, strain ccr4, active compounds read low 0.976 | locus YAL026C, strain drs2, active compounds read low 0.961 | locus YAL030W, strain snc1, active compounds read low 0.947 | locus YBL061C, strain skt5, active compounds read low 0.98 | locus YBR009C, strain hhf1, active compounds read low 0.974 | locus YBR023C, strain chs3, active compounds read low 0.979 | locus YBR171W, strain sec66, active compounds read low 0.979 | locus YBR231C, strain swc5, active compounds read low 0.984 | locus YBR279W, strain paf1, active compounds read low 0.982 | locus YCL011C, strain gbp2, active compounds read low 0.975 | locus YCL016C, strain dcc1, active compounds read low 0.979 | locus YCL061C, strain MRC1, active compounds read low 0.982 | locus YCL069W, strain vba3, active compounds read low 0.978 | locus YCR088W, strain abp1, active compounds read low 0.983 | locus YDL005C, strain med2, active compounds read low 0.983 | locus YDL040C, strain nat1, active compounds read low 0.988 | locus YDR001C, strain nth1, active compounds read low 0.974 | locus YDR069C, strain doa4, active compounds read low 0.965 | locus YDR137W, strain rgp1, active compounds read low 1.02 | locus YDR159W, strain sac3, active compounds read low 0.944 | locus YDR195W, strain ref2 0.972 | locus YDR297W, strain sur2, active compounds read low 0.98 | locus YDR334W, strain swr1, active compounds read low 0.951 | locus YDR335W, strain msn5, active compounds read low 0.965 | locus YDR392W, strain spt3, active compounds read low 0.975 | locus YEL003W, strain gim4, active compounds read low 0.973 | locus YEL037C, strain rad23, active compounds read low 0.988 | locus YEL061C, strain CIN8 (second series), active compounds read low 0.988 | locus YER015W, strain faa2, active compounds read low 0.961 | locus YER016W, strain bim1, active compounds read low 0.978 | locus YER111C, strain swi4, active compounds read low 0.981 | locus YER155C, strain BEM2 (second series), active compounds read low 0.978 | locus YFR010W, strain ubp6, active compounds read low 0.964 | locus YGL167C, strain pmr1, active compounds read low 0.977 | locus YGL173C, strain kem1, active compounds read low 0.954 | locus YGL227W, strain vid30, active compounds read low 0.97 | locus YGL240W, strain doc1, active compounds read low 0.96 | locus YGL253W, strain hxk2, active compounds read low 0.984 | locus YHR013C, strain ard1, active compounds read low 0.973 | locus YHR027C, strain rpn1, active compounds read low 0.946 | locus YHR030C, strain SLT2, active compounds read low 1.01 | locus YHR079C, strain IRE1, active compounds read low 0.995 | locus YHR142W, strain chs7, active compounds read low 0.973 | locus YJL092W, strain hpr5, active compounds read low 0.984 | locus YJL095W, strain BCK1 (second series), active compounds read low 0.971 | locus YJL095W, strain BCK1, active compounds read low 0.996 | locus YJL115W, strain asf1, active compounds read low 0.957 | locus YJL129C, strain trk1, active compounds read low 0.99 | locus YJL154C, strain vps35, active compounds read low 0.97 | locus YJL164C, strain tpk1, active compounds read low 0.987 | locus YJL166W, strain qcr8, active compounds read low 0.976 | locus YJL187C, strain SWE1, active compounds read low 0.98 | locus YJR066W, strain TOR1, active compounds read low 0.946 | locus YKL160W, strain elf1, active compounds read low 0.989 | locus YKR026C, strain gcn3, active compounds read low 0.977 | locus YKR091W, strain srl3, active compounds read low 0.988 | locus YLL001W, strain dnm1, active compounds read low 0.988 | locus YLL026W, active compounds read low 0.97 | locus YLL041C, strain sdh2, active compounds read low 0.968 | locus YLR027C, strain aat2, active compounds read low 0.962 | locus YLR113W, strain HOG1, active compounds read low 0.965 | locus YLR221C, strain rsa3, active compounds read low 0.976 | locus YLR258W, strain gsy2, active compounds read low 0.981 | locus YLR262C, strain YPT6 (second series), active compounds read low 0.982 | locus YLR320W, strain mms22, active compounds read low 0.989 | locus YLR342W, strain FKS1, active compounds read low 0.976 | locus YLR357W, strain rsc2, active compounds read low 1.01 | locus YLR370C, strain arc18, active compounds read low 0.981 | locus YLR384C, strain iki3, active compounds read low 0.972 | locus YML120C, strain ndi1, active compounds read low 0.983 | locus YMR058W, strain fet3, active compounds read low 0.981 | locus YMR125W, strain sto1, active compounds read low 0.979 | locus YMR129W, active compounds read low 0.991 | locus YMR205C, strain PFK2, active compounds read low 0.958 | locus YMR231W, strain pep5, active compounds read low 0.984 | locus YNL071W, strain lat1, active compounds read low 0.993 | locus YNL183C, strain NPR1, active compounds read low 0.958 | locus YNL209W, strain ssb2, active compounds read low 0.948 | locus YNL248C, strain rpa49, active compounds read low 0.974 | locus YNL322C, strain KRE1 (second series), active compounds read low 0.978 | locus YNR049C, strain mso1, active compounds read low 0.969 | locus YOR001W, strain rrp6, active compounds read low 0.972 | locus YOR070C, strain gyp1, active compounds read low 0.989 | locus YOR080W, strain dia2, active compounds read low 0.973 | locus YOR083W, strain WHI5, active compounds read low 0.981 | locus YOR106W, strain vam3, active compounds read low 0.972 | locus YOR231W, strain MKK1, active compounds read low 1.01 | locus YOR265W, strain rbl2, active compounds read low 0.98 | locus YOR270C, strain vph1, active compounds read low 1.01 | locus YOR290C, strain snf2, active compounds read low 0.974 | locus YPL051W, strain arl3, active compounds read low 0.994 | locus YPL078C, strain atp4, active compounds read low 0.984 | locus YPL106C, strain sse1, active compounds read low 0.924 | locus YPL240C, strain hsp82, active compounds read low 0.976 | locus YPL256C, strain CLN2, active compounds read low 0.992

From PubChem BioAssay AID1159580 (chemical genetic matrix, 2015)
